Laboratory results from PubChem BioAssay AID463173 (ICCB-Longwood Screening Facility, Harvard Medical School, 2010).
About 4,300 (8.3%) of roughly 52,000 compounds were called active. The sample holds actives, similar compounds and a random draw of the others, so the mix is not that of the screen. A number with no mark means an inactive call. Cut-off read from the data, not from the text of the source: active = survival mostly below about 52% (no sharp cut-off); inactive = mostly above about 56%.

These compounds were tested on DeltatarO mutant (assay: S. aureus survival, RN4220 and DeltatarO strains – OD600, teichoic acid synthesis inhibitors, primary screen (AID 463173)). Conditions: S. aureus RN4220 wild type/DeltatarO growth, OD600, 18 h, active compounds read low, screened at 18.75 µg/mL (by protocol).
Cc1ccc2nc(-c3ccc(NC(=O)COc4ccc(Cl)c(C)c4)cc3)sc2c1 gave a survival of 74%. With CCOC(=O)c1ccc(NC(=O)C(CC)Sc2nc3ncccc3o2)cc1 (configuration not stated) the survival was 81%. CCOC(=O)c1c(Nc2cccc(O)c2)nnc(-c2ccccc2)c1-c1ccccc1 was tested, and the survival was 31% (active). In the case of CCN1CCN(c2cc(C)c3cc(NC(=O)c4cccc(Cl)c4)ccc3n2)CC1, the survival is reported as 23% (active). Cc1cccc(NC(=O)CCN2CCC(C)CC2)c1 gave a survival of 91%. Cc1nn(CC(=O)Nc2ccc(OC(F)(F)F)cc2)c(=O)c2c(C)n(-c3ccc(Cl)cc3)nc12 was tested, and the survival was 25% (active). Cc1ccccc1CNC(=O)CN1C(=O)CSc2ccc(S(=O)(=O)N(C)C)cc21 was tested, and the survival was 78%. COc1cc2ccccc2cc1C(=O)Nc1ccc2oc(-c3ccc(F)cc3)nc2c1 was tested, and the survival was 43% (active). CCOC(=O)c1cnc2cc(F)c(F)cc2c1Nc1ccccc1O showed a survival of 156%. In the case of COc1ccc(N2CC(NC(=O)c3ccco3)CC2=O)cc1 (configuration not stated), the survival is reported as 58%. Cc1cccc(NC(=O)c2cccc(N3CCCS3(=O)=O)c2)c1 gave a survival of 78%. Compound C=CCNC(=S)N1CCC(C(=O)c2ccc(C)cc2)CC1 has a survival of 103%. Compound COc1ccc(S(=O)(=O)n2nc(C)c(S(=O)(=O)N3CCC(C)CC3)c2C)cc1OC has a survival of 70%. COc1ccc(Cl)cc1NC(=O)NCc1noc2ccccc12 showed a survival of 35%. In the case of CCCCN(CC)C(=O)Cn1c(=O)n(-c2ccc(OCC)cc2)c(=O)c2c3c(sc21)CCCC3, the survival is reported as 89% (active). CCN(c1ccccc1)S(=O)(=O)c1ccc2[nH]cc(C(=O)NC3CCCCC3)c(=O)c2c1 showed a survival of 82%. In the case of O=C(Cn1c(-c2cccs2)cc2cc(F)ccc21)NCCCN1CCN(c2ccccc2F)CC1, the survival is reported as 67%. With COC(=O)CN1C(C(=O)c2ccccc2)=C(OC(=O)c2ccc(F)cc2)c2ccccc2S1(=O)=O the survival was 56%. Cc1ccc(S(=O)(=O)NCCc2nnc3ccc(SCc4ccc(F)cc4)nn23)cc1 showed a survival of 112%. With O=S(=O)(NCC(c1ccco1)S(=O)(=O)c1cccs1)c1ccc(Cl)cc1 (configuration not stated) the survival was 92%. With CCCCCn1c(NCc2ccccc2OC)nc2ccccc21 the survival was -1% (active). Work on CCc1ccc(CNC(=O)c2ccc3c(c2)nc2n3CCCCC2)cc1 yielded a survival of 79%. COC(=O)CNC(=O)N1CCN(S(=O)(=O)c2ccc3c(ccn3C)c2)CC1 was tested, and the survival was 87%. COc1ccc(NC(=O)N(Cc2ccco2)C2CCN(C(C)=O)CC2)c(OC)c1 was tested, and the survival was 88%. For CCc1ccc(CNC(=O)CCCN2C(=O)CCn3nc(-c4cccn4C)cc32)cc1, the survival was 72%. CCOC(=O)C(CC)Sc1nnc2[nH]c(=O)cc(C)n12 (configuration not stated) was tested, and the survival was 52% (active). CSc1ccc(-c2ccc3c(c2)OCCO3)nn1 was tested, and the survival was 91%. Fc1ccc(-n2cc(-c3ccccc3)c3c(NC4CCCCC4)ncnc32)cc1 was tested, and the survival was 85%. With COC(=O)c1cc2oc(C)cc2n1Cc1cc(C)ccc1C the survival was -9% (active). For Cc1ccccc1CSc1ncc(Cl)c(C(=O)Nc2nc3ccc(F)cc3s2)n1, the survival was 100%. Cc1cccc(NC(=O)Cn2nc(N3CCN(c4ccccc4)CC3)ccc2=O)c1C gave a survival of 87%. For CCCSc1ncc(Cl)c(C(=O)Nc2ccc(S(=O)(=O)N(C)c3ccccc3)cc2)n1, the survival was 54%. CCc1ccc(NC(=O)Cn2c(=O)c3cccn3c3ccccc32)cc1 was tested, and the survival was 56%. Compound COc1ccc(NC(=O)C(Cc2ccccc2)n2cccc2)c(OC)c1 (configuration not stated) has a survival of 67%. CCCCCOc1ccccc1Cn1c(=O)oc2ccc(C)cc21 was tested, and the survival was 5% (active). COc1cc(C(=O)NCc2nnnn2-c2ccc(C)c(C)c2)cc(OC)c1OC showed a survival of 98%. Compound COc1cc(NC(=O)Cn2cnc3c2c(=O)n(C)c(=O)n3C)c(OC)cc1Cl has a survival of 65%. Cc1ccccc1C(=O)Nc1cccc(C(=O)OCc2cc(=O)n3ccsc3n2)c1 was tested, and the survival was 72%. With COc1cccc(NS(=O)(=O)c2ccc3[nH]cc(C(=O)NC4CCCCC4)c(=O)c3c2)c1 the survival was 35% (active). In the case of Cc1ccccc1-c1nc2scc(CCNC(=O)C(=O)Nc3ccc(F)cc3F)n2n1, the survival is reported as -2% (active). Cc1ccc(C(=O)Nc2c(C)nc3ccccn3c2=O)cc1 gave a survival of 74%. Work on Cc1ccc(CNC(=O)CN(c2cc(C)cc(C)c2)S(=O)(=O)c2c(C)[nH]c(=O)[nH]c2=O)cc1 yielded a survival of 91%. For O=S(=O)(Nc1cccc(-c2ccc(N3CCCCCC3)nn2)c1)c1ccc(F)cc1, the survival was 79%. Compound COc1ccc(C(=O)COC(=O)CCCC(=O)Nc2cc(C(F)(F)F)ccc2Cl)cc1 has a survival of 53%. O=C(Nc1ccccc1)C1CCN(C(=O)c2cccs2)CC1 was tested, and the survival was 67% (active). Cc1cccc(N(C)S(=O)(=O)c2cc3[nH]c(=O)c(=O)[nH]c3cc2C)c1 was tested, and the survival was 88%. Cc1nc2sc(C(=O)N(C)Cc3ccccc3)c(NC(=O)c3ccccc3)c2c(C)c1Cl gave a survival of 60%. CCN(CC)c1nc(-c2ccccc2)nc2ccccc12 showed a survival of 86%. In the case of CCOc1cc(C(=O)Nc2cccc3cccnc23)cc(OCC)c1OCC, the survival is reported as 10% (active). Compound COc1ccc(C)cc1NC(=O)C(Cc1ccccc1)NS(=O)(=O)c1ccc(Br)s1 (configuration not stated) has a survival of 131%. Compound Cc1cc(C)c(Cn2c(=O)n(Cc3ccccc3)c(=O)c3c(C)c(C)sc32)c(C)c1 has a survival of 49%. With COc1ccccc1N1CCN(c2ncnc3c2nc2n3CCCC2)CC1 the survival was 67%. Compound Cc1cc(Oc2nc3ccccn3c(=O)c2/C=C(\C#N)c2nc3ccccc3s2)ccc1Cl has a survival of 63%. Compound COc1cccc(C(=O)Nc2nc(-c3nnn(-c4ccccc4C(F)(F)F)c3C)ns2)c1 has a survival of 87%. With CC(C)c1ccc(NC(=O)C2CCN(S(=O)(=O)c3cccc4nsnc34)CC2)cc1 the survival was 72%. With Cc1ccc(NC(=O)Cn2c(=O)oc3cc(S(=O)(=O)N4CCCCCC4)ccc32)cc1Cl the survival was 93%. CCOC(=O)c1ccc(NC(=O)c2ccc3c(c2)CCN3S(=O)(=O)c2ccc(Cl)cc2)cc1 was tested, and the survival was 64%.
